# Reference: PMC7862700, “An all-to-all approach to the identification of sequence-specific readers for epigenetic DNA modifications on cytosine”
# Legend:
# Experiment in all cases: DAPPL (digital affinity profiling via proximity ligation, sequencing); 10 mM Tris-HCl pH 7.5, 50 mM NaCl, 1 mM DTT, 4% glycerol, room temperature, 30 min; GST-TFs on glutathione beads, 16-mer random dsDNA library, 0.1% formaldehyde crosslink after washing; high values mean tight binding
# FEV = target: T1, FEV (Homo sapiens, UniProt Q99581 1-238); conditions: protein: recombinant; tags: N-terminal GST; dsDNA, one strand shown
# T1 sequence: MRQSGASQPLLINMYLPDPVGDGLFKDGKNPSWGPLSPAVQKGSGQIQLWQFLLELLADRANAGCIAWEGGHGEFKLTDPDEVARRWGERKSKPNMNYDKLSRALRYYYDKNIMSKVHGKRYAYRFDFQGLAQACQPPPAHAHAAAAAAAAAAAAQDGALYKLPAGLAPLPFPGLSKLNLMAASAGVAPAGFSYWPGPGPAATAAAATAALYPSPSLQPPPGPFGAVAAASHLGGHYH
# In short: (§1)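 Pools were built from human transcription factors expressed in yeast as GST fusions, captured on glutathione beads and DNA-barcoded, along with a tag-only sample. Incubation with 200 nmole of a 16-mer random double-stranded DNA library lasted 30 min at room temperature in Tris/NaCl/DTT/glycerol buffer, and was followed by washing, 0.1% formaldehyde crosslinking, proximity ligation, PCR amplification and Illumina NextSeq500 sequencing. Binding signal is the quotient of each hexamer's read frequency for a factor and its frequency for the tag-only sample.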
# ETV5 = ETV5 (Homo sapiens, UniProt P41161 1-510); conditions: protein: recombinant; tags: N-terminal GST; dsDNA, one strand shown
# ETV5, sequence (P41161 whole entry): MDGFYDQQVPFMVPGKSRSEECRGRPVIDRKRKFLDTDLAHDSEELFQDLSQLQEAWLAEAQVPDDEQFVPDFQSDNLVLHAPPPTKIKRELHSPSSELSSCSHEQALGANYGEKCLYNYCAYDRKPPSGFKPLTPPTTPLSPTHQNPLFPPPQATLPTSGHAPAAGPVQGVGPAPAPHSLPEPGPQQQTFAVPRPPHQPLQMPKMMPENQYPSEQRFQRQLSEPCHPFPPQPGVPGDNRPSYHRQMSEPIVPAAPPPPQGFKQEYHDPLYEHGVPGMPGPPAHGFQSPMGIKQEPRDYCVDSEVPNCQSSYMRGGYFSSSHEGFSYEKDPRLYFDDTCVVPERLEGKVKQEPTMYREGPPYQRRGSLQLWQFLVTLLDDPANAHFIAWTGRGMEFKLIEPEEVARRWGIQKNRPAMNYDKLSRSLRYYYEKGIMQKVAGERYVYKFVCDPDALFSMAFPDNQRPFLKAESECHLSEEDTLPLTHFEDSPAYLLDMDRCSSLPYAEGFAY
# In short: as §1
# HSF1 = HSF1 (Homo sapiens, UniProt Q00613 1-529); conditions: protein: recombinant; tags: N-terminal GST; chain copies: 3; dsDNA, one strand shown
# HSF1, sequence (Q00613 whole entry): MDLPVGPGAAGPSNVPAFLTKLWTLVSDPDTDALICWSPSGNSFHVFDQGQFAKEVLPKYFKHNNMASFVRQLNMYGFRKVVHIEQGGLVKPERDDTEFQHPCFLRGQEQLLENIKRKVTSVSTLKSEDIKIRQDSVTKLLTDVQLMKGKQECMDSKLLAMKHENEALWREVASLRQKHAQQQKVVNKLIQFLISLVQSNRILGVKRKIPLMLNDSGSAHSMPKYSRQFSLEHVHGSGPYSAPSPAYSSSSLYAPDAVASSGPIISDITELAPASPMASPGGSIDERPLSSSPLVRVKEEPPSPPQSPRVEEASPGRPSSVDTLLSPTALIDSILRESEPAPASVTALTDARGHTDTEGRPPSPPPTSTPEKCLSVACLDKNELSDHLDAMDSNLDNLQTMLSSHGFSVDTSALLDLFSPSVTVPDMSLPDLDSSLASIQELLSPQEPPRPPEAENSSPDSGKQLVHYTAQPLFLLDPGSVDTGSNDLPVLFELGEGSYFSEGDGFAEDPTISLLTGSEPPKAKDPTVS
# In short: as §1
# SPIC = target: T2, SPIC (Homo sapiens, UniProt Q8N5J4 1-248); conditions: protein: recombinant; tags: N-terminal GST; dsDNA, one strand shown
# T2 sequence: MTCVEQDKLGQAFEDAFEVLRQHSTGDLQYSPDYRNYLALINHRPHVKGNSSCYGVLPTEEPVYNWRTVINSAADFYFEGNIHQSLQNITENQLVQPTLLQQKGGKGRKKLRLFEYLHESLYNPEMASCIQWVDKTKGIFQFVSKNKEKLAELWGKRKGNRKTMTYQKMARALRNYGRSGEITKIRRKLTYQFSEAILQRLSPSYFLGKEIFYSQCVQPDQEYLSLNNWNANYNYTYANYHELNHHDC
# In short: as §1
# ELF4 = ELF4 (Homo sapiens, UniProt Q99607 1-663); conditions: protein: recombinant; tags: N-terminal GST; dsDNA, one strand shown
# ELF4, sequence (Q99607 whole entry): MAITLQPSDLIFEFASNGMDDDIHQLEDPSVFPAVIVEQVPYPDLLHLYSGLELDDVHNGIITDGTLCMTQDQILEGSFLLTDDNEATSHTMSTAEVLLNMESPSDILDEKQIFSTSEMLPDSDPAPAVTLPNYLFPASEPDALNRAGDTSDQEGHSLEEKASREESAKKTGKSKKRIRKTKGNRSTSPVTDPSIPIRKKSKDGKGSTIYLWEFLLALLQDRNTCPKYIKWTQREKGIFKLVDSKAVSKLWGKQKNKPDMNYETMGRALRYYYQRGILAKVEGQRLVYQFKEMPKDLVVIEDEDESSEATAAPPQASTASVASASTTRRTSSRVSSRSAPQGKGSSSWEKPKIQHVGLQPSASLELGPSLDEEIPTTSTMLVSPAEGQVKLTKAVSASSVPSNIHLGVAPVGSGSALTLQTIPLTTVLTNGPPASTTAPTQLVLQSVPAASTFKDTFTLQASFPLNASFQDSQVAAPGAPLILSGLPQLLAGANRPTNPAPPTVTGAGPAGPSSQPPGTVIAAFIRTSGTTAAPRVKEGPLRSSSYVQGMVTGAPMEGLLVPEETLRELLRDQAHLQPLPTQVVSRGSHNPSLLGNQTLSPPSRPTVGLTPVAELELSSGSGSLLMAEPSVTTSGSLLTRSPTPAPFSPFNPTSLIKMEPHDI
# In short: as §1
# ELK4 = target: T3, ELK4 (Homo sapiens, UniProt P28324-2 1-405); conditions: protein: recombinant; tags: N-terminal GST; dsDNA, one strand shown
# T3 sequence: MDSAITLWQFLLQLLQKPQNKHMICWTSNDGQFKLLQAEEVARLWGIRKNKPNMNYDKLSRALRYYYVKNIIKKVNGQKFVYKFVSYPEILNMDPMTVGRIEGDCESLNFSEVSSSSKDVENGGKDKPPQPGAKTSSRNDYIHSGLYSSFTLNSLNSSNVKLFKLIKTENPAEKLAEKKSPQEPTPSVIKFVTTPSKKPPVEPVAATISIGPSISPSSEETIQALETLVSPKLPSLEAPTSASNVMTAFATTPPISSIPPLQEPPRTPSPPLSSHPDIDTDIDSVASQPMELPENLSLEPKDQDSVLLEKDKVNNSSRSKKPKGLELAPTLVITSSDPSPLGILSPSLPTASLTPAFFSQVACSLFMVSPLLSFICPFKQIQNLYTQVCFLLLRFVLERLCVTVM
# In short: as §1
# ETV2 = target: T4, ETV2 (Homo sapiens, UniProt O00321 1-342); conditions: protein: recombinant; tags: N-terminal GST; dsDNA, one strand shown
# T4 sequence: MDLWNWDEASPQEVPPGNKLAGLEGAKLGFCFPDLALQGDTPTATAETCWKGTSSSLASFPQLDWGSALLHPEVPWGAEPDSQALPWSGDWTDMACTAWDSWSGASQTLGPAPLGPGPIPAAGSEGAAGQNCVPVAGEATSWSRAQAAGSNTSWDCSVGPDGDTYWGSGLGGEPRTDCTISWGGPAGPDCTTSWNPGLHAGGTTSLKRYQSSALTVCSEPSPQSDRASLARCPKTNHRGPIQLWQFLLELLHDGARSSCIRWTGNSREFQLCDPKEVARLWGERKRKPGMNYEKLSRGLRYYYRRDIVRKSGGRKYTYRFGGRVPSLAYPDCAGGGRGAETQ
# In short: as §1
# ELF3 = target: T5, ELF3 (Homo sapiens, UniProt P78545 1-371); conditions: protein: recombinant; tags: N-terminal GST; dsDNA, one strand shown
# T5 sequence: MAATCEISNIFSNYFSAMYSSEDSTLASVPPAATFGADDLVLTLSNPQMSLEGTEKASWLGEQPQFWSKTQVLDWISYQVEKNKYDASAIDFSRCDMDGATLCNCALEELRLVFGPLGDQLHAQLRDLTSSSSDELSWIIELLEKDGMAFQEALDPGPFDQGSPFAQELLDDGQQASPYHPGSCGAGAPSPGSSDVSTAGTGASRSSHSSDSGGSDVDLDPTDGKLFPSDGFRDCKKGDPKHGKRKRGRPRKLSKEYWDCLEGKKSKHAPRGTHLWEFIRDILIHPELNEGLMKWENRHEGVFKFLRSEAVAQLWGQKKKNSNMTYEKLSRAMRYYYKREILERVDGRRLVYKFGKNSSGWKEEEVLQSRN
# In short: as §1
# CRX = CRX (Homo sapiens, UniProt O43186 1-299); conditions: protein: recombinant; tags: N-terminal GST; dsDNA, one strand shown
# CRX, sequence (O43186 whole entry): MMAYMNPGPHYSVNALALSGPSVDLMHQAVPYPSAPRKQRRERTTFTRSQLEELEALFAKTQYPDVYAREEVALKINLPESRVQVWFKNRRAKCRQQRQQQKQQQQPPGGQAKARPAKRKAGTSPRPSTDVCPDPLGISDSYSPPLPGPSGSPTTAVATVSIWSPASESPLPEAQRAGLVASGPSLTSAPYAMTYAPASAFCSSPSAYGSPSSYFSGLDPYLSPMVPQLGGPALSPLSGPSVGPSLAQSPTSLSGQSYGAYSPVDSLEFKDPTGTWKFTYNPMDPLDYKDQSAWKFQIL
# In short: as §1
# ETV1 = ETV1 (Homo sapiens, UniProt P50549 1-477); conditions: protein: recombinant; tags: N-terminal GST; dsDNA, one strand shown
# ETV1, sequence (P50549 whole entry): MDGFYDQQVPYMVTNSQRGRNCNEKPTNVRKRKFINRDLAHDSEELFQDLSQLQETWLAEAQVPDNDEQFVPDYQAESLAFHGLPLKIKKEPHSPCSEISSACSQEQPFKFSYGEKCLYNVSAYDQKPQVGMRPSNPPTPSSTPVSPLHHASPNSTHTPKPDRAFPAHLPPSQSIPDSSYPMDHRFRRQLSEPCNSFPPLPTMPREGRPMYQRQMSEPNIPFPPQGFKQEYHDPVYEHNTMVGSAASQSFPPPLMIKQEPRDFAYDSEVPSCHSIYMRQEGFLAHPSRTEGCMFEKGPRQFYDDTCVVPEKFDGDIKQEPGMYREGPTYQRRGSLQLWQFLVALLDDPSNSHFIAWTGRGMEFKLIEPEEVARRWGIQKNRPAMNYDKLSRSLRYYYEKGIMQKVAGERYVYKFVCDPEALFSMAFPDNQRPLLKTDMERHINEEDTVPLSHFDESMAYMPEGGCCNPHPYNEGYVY
# In short: as §1
# ERF = target: T6, ERF (Homo sapiens, UniProt P50548 1-548); conditions: protein: recombinant; tags: N-terminal GST; dsDNA, one strand shown
# T6 sequence: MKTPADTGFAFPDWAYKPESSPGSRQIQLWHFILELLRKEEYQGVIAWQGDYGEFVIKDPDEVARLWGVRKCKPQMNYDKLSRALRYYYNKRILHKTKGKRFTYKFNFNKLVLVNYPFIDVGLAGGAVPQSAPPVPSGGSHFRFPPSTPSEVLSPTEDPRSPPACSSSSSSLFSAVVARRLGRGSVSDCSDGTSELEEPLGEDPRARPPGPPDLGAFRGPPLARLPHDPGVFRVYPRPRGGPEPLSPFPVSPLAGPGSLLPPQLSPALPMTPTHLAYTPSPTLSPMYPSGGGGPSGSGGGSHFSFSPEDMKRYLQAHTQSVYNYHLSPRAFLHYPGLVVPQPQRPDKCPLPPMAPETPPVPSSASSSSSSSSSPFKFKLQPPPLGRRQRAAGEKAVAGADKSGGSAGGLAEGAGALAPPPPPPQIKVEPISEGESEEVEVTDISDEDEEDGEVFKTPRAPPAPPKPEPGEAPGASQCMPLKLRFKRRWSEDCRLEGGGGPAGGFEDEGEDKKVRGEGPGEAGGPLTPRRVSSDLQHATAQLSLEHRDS
# In short: as §1
# ETV3L = target: T7, ETV3L (Homo sapiens, UniProt Q6ZN32 1-361); conditions: protein: recombinant; tags: N-terminal GST; dsDNA, one strand shown
# T7 sequence: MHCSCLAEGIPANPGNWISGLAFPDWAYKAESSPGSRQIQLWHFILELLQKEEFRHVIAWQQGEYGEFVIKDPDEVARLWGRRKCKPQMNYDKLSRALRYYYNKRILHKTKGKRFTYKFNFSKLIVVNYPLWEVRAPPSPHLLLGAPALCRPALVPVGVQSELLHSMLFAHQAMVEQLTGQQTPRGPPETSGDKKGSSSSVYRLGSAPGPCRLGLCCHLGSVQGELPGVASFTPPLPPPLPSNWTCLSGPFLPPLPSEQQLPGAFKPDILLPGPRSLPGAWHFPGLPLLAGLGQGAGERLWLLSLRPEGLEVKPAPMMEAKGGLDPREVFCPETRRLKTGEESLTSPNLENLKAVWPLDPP
# In short: as §1
# ETS2 = target: T8, ETS2 (Homo sapiens, UniProt P15036 1-469); conditions: protein: recombinant; tags: N-terminal GST; dsDNA, one strand shown
# T8 sequence: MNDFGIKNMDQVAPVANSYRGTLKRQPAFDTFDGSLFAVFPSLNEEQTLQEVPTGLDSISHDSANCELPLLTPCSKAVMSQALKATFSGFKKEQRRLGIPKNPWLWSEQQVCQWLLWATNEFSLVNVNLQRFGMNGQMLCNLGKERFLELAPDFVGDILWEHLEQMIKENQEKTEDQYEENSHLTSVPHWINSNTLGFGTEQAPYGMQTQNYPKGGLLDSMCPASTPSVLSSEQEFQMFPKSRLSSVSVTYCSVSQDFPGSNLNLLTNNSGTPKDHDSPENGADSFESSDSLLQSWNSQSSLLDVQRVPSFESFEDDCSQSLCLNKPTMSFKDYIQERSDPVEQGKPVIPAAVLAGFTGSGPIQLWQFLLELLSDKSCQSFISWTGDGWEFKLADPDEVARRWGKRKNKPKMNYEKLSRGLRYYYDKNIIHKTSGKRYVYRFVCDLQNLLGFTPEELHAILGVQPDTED
# In short: as §1
# SPDEF = target: T9, SPDEF (Homo sapiens, UniProt O95238 1-335); conditions: protein: recombinant; tags: N-terminal GST; dsDNA, one strand shown
# T9 sequence: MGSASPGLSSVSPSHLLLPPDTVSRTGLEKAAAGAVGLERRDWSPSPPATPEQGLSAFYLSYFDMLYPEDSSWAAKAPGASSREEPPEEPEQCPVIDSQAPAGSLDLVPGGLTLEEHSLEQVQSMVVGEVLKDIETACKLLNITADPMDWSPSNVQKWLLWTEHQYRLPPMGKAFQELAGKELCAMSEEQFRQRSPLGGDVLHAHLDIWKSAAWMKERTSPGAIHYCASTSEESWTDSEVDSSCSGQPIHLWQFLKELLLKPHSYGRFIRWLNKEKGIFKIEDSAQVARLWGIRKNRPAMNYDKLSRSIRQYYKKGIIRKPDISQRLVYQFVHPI
# In short: as §1
# ETV7 = target: T10, ETV7 (Homo sapiens, UniProt Q9Y603 1-341); conditions: protein: recombinant; tags: N-terminal GST; dsDNA, one strand shown
# T10 sequence: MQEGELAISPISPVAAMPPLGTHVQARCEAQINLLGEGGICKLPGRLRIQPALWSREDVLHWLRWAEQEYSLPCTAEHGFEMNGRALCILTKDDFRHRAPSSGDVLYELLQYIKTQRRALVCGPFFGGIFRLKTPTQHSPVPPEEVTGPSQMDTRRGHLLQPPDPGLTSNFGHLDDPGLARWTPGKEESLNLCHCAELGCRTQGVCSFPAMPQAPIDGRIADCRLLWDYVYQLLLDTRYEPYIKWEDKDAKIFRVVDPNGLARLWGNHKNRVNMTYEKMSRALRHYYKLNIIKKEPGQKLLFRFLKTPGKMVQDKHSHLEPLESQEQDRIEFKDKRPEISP
# In short: as §1
# ELF5 = target: T11, ELF5 (Homo sapiens, UniProt Q9UKW6-2 1-255); conditions: protein: recombinant; tags: N-terminal GST; dsDNA, one strand shown
# T11 sequence: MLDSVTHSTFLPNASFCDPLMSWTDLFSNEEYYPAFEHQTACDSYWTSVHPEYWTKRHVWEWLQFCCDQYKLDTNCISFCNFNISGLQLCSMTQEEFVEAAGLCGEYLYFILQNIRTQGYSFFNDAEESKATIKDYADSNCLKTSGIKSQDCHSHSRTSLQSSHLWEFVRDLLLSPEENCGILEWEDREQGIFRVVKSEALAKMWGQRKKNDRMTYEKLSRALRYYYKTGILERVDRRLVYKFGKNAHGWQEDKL
# In short: as §1
# ETV3 = target: T12, ETV3 (Homo sapiens, UniProt P41162-2 1-143); conditions: protein: recombinant; tags: N-terminal GST; dsDNA, one strand shown
# T12 sequence: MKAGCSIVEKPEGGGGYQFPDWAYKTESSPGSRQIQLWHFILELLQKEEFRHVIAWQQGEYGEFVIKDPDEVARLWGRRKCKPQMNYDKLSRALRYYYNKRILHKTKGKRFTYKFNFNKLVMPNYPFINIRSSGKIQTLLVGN
# In short: as §1
# ETV6 = ETV6 (Homo sapiens, UniProt P41212 1-452); conditions: protein: recombinant; tags: N-terminal GST; dsDNA, one strand shown
# ETV6, sequence (P41212 whole entry): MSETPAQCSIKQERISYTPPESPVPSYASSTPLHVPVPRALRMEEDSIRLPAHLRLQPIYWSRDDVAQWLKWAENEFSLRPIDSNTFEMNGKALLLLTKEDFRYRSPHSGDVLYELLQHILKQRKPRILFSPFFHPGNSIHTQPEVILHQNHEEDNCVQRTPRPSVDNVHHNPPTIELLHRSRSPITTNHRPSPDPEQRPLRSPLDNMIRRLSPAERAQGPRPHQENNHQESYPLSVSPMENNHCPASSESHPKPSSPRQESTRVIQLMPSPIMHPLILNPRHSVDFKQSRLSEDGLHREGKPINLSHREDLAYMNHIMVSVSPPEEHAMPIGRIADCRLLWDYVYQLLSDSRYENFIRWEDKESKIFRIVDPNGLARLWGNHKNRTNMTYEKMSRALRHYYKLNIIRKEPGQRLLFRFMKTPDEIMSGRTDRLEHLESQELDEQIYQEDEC
# In short: as §1
sequence,measurement,setting,value
CTAATC,binding signal,FEV,"1.33 fold enrichment (6-mer frequency, TF over GST control)"
same,binding signal,ETV5,"1.32 fold enrichment (6-mer frequency, TF over GST control)"
same,binding signal,HSF1,"3.22 fold enrichment (6-mer frequency, TF over GST control)"
same,binding signal,SPIC,"1.41 fold enrichment (6-mer frequency, TF over GST control)"
same,binding signal,ELF4,"1.42 fold enrichment (6-mer frequency, TF over GST control)"
same,binding signal,ELK4,"1.35 fold enrichment (6-mer frequency, TF over GST control)"
same,binding signal,ETV2,"1.41 fold enrichment (6-mer frequency, TF over GST control)"
same,binding signal,ELF3,"1.56 fold enrichment (6-mer frequency, TF over GST control)"
same,binding signal,CRX,"5.33 fold enrichment (6-mer frequency, TF over GST control)"
same,binding signal,ETV1,"1.49 fold enrichment (6-mer frequency, TF over GST control)"
same,binding signal,ERF,"1.31 fold enrichment (6-mer frequency, TF over GST control)"
same,binding signal,ETV3L,"1.34 fold enrichment (6-mer frequency, TF over GST control)"
same,binding signal,ETS2,"1.32 fold enrichment (6-mer frequency, TF over GST control)"
same,binding signal,SPDEF,"1.34 fold enrichment (6-mer frequency, TF over GST control)"
same,binding signal,ETV7,"1.41 fold enrichment (6-mer frequency, TF over GST control)"
same,binding signal,ELF5,"1.33 fold enrichment (6-mer frequency, TF over GST control)"
same,binding signal,ETV3,"1.32 fold enrichment (6-mer frequency, TF over GST control)"
same,binding signal,ETV6,"1.35 fold enrichment (6-mer frequency, TF over GST control)"
